# According to PubChem BioAssay (EPA / NIEHS):
# Inconclusive results are not listed. The source made the active and inactive calls. The calls were made as follows, unless noted: active = hit-call score of the fitted dose curve at least 0.9, where 1 is the maximum; inactive = score below 0.9.
# Experiments:
# [1] = CCTE_Shafer_MEA_acute_burst_number: CCTE's Neural Acute Assay for Single-Electrode Bursts, Shafer Lab (AID 2284013)
# Procedure, shortened: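 Primary rat cortical neurons on 16-electrode MEA wells, DIV 13 or 15, exposed to compound (0.03-40 uM; ≥3 wells); 40-min recordings at 37 C before and after treatment. Burst count expressed as percent change from baseline, DMSO as negative control.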
# [2] = CCTE_Shafer_MEA_acute_per_burst_spike_number_mean: CCTE's Neural Acute Assay for Average Number of Spikes Per Burst, Shafer Lab (AID 2284015);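 also: hits are decreases in mean spikes per burst versus baseline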
# Procedure, shortened: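 Rat primary cortical neurons on 48-well MEAs (DIV 13 or 15) were treated with 0.03-40 uM compound at 37 C. Mean spikes per burst over 40 min were recorded before and after exposure and expressed as percent change from baseline, relative to DMSO.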
# [3] = CCTE_Shafer_MEA_acute_interburst_interval_mean: CCTE's Neural Acute Assay for Mean Interburst Interval, Shafer Lab (AID 2284016);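 also: percent change of mean interburst interval versus each well's own pre-dose baseline; curves fitted for decrease in interburst interval relative to DMSO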
# Procedure, shortened: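 Rat primary cortical neurons on 48-well MEAs at DIV 13 or 15 were exposed acutely to 0.03-40 uM. Spikes detected at 8x rms noise, 37 C. Mean interburst interval from 40 min recordings expressed as percent change from 40 min pre-treatment baseline.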
# [4] = CCTE_Shafer_MEA_acute_burst_percentage_mean: CCTE's Neural Acute Assay for Percentage of Spikes in a Burst, Shafer Lab (AID 2284017);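 also: curve fitted for loss of signal so potency reflects decreased burst percentage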
# Procedure, shortened: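 Primary rat cortical neurons on 48-well MEA plates, treated on DIV 13 or 15 at 0.03-40 uM. Spikes detected at 8x rms noise at 37C; percent change from 40-min baseline to 40-min post-dose recording, fitted versus DMSO.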
# [5] = CCTE_Shafer_MEA_acute_burst_percentage_std: CCTE's Neural Acute Assay for Standard Deviation of Burst Percentage, Shafer Lab (AID 2284018);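 also: fitted in the negative direction so actives lower burst percentage SD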
# Procedure, shortened: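 Value is percent change from baseline in the across-electrode SD of spikes-in-bursts percentage, wells with >/= 10 active electrodes. Acute 40-min exposure to 0.03-40 uM on DIV 13 or 15 rat cortical cultures, recorded at 37 C after 40-min baseline.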
# [6] = CCTE_Shafer_MEA_acute_per_network_burst_spike_number_mean: CCTE's Neural Acute Assay for Average Number of Spikes in a Network Burst, Shafer Lab (AID 2284019)
# Procedure, shortened: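 Percent change from baseline in mean spikes per network burst, spikes detected at 8x rms noise. Each compound at 0.03-40 uM in at least three wells of rat cortical cultures, recorded 40 min before and 40 min during exposure.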
# [7] = CCTE_Shafer_MEA_acute_per_network_burst_spike_number_std: CCTE's Neural Acute Assay for Standard Deviation of Number of Spikes in a Network Burst, Shafer Lab (AID 2284020);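 also: fitted for decrease in spike-number SD versus DMSO so actives lower it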
# Procedure, shortened: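 Endpoint: percent change from 40 min baseline in standard deviation of spikes per network burst, after 40 min compound exposure (0.03-40 uM, 37 C). Cortical rat neurons on MEA at DIV 13 or 15; spikes detected at 8x rms noise, 300-5000 Hz band-pass.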
# [8] = CCTE_Shafer_MEA_acute_per_network_burst_electrodes_number_mean: CCTE's Neural Acute Assay for Mean Number of Electrodes in a Network Burst, Shafer Lab (AID 2284021);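 also: curves fitted for decreases only so hits reduce electrodes per burst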
# Procedure, shortened: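 Rat primary cortical neurons on 16-electrode MEA wells were recorded 40 min at baseline on DIV 13 or 15, then 40 min after compound (0.03-40 uM), at 37 C. Value is percent change per well, fitted in loss direction versus DMSO.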
# [9] = CCTE_Shafer_MEA_acute_network_burst_percentage: CCTE's Neural Acute Assay for Percentage of Network Bursts, Shafer Lab (AID 2284022);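 also: curves fitted for loss so actives lower network burst percentage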
# Procedure, shortened: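 Primary rat cortical neurons on 16-electrode MEA wells, treated on DIV 13 or 15 with compound (0.03-40 uM); 40-min baseline and 40-min post-exposure recordings at 37 C. Value is percent change in spikes within network bursts versus baseline, DMSO negative control.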
# [10] = CCTE_Shafer_MEA_acute_cross_correlation_area: CCTE's Neural Acute Assay for Area of Cross Correlation, Shafer Lab (AID 2284024);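 also: area under pooled inter-electrode spike cross-correlation near zero lag as percent change from own baseline; curves fitted for loss of cross-correlation area so actives lower synchrony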
# Procedure, shortened: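 Primary rat cortical neurons on 48-well MEA plates (16 electrodes/well) were recorded 40 min at baseline on DIV 13 or 15, then 40 min with compound (0.03-40 uM) at 37 C; cross-correlation area expressed as percent change from baseline.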
# [11] = CCTE_Shafer_MEA_acute_LDH: CCTE's Lactate Dehydrogenase Assay for Cytotoxicity in the Neural Acute Assay, Shafer Lab (AID 2284086; active = hit-call score of the fitted dose curve at least 0.9, where 1 is the maximum;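 also: active means LDH release rises above DMSO vehicle level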)
# Procedure, shortened: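 LDH absorbance at 490 nm in medium taken right after 40-min compound exposure; rat primary cortical neuron networks on MEA plates, days post-plating 13 or 15. Increase over DMSO baseline scored as cytotoxicity.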
# [12] = CCTE_Mundy_HCI_hN2_NOG_NeuriteCount: CCTE's Neurite Outgrowth Assay in human hN2 cells for Neurite Count, Mundy Lab (AID 2284219; active = hit-call score of the fitted dose curve at least 0.9, where 1 is the maximum)
# Procedure, shortened: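 In this morphology assay, hNP1-derived neurons received test chemical 2 h post-plating and were fixed two days later in warm paraformaldehyde/sucrose containing Hoechst 33342. Neurites, labelled by rabbit anti-βIII-tubulin (1:800) and Alexa Fluor-488 (1:500), were counted automatically.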
# [13] = CCTE_Mundy_HCI_hN2_NOG_NeuriteLength: CCTE's Neurite Outgrowth Assay in human hN2 cells for Neurite Length, Mundy Lab (AID 2284220; active = hit-call score of the fitted dose curve at least 0.9, where 1 is the maximum)
# Procedure, shortened: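 Plate hNP1-derived neurons, then add chemical 2 h later as a 1/10 dilution. Stain with anti-βIII-tubulin then Alexa Fluor-488 secondary, and image automatically to measure neurite length.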
# [14] = CCTE_Mundy_HCI_hN2_NOG_NeuronCount: CCTE's Neurite Outgrowth Assay in human hN2 cells for Neuron Count, Mundy Lab (AID 2284221; active = hit-call score of the fitted dose curve at least 0.9, where 1 is the maximum)
# Procedure, shortened: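 Read-out is the number of betaIII-tubulin-positive neurons imaged by automated high-content analysis, with DMSO as negative control.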
smiles,measurement,setting,value
CN(C)C(=O)C(CCN1CCC(O)(c2ccc(Cl)cc2)CC1)(c1ccccc1)c1ccccc1,AC50,[1],283 nM (active)
same,AC50,[2],165 nM (active)
same,outcome,[3],inactive
same,AC50,[4],2270 nM (active)
same,AC50,[5],68 nM (active)
same,outcome,[6],inactive
same,outcome,[7],inactive
same,outcome,[8],inactive
same,outcome,[9],inactive
same,outcome,[10],inactive
same,outcome,[11],inactive
same,AC50,[12],16000 nM (active)
same,AC50,[13],15800 nM (active)
same,AC50,[14],13900 nM (active)
